The values that follow come from PubChem BioAssay (NCI).

Common to all, as to assay: NCI-60 one-dose screen, 48 h (100 = growth as untreated, 0 = no growth, -100 = all killed)
What all share (conditions): 10 µM unless noted

Test [1] relates to SR leukemia.
For test [2], the system named is RPMI-8226 leukemia.
In test [3] the test system is OVCAR-8 ovarian.
Test [4] deals with OVCAR-5 ovarian.
The test system of test [5] is SK-OV-3 ovarian.
The subject of test [6] is IGROV1 ovarian.
For test [7], the system named is OVCAR-3 ovarian.
Test [8] concerns HS 578T breast.
In test [9] the test system is NCI/ADR-RES ovarian.
For test [10], the system named is T-47D breast.
In test [11] the test system is BT-549 breast.
The test system of test [12] is MDA-MB-435 melanoma.
For test [13], the system named is SW-620 colon.
Test [14] concerns MCF7 breast.
Test [15] has as its system HCT-116 colon.
The subject of test [16] is HCC-2998 colon.
In test [17] the test system is KM12 colon.
The subject of test [18] is OVCAR-4 ovarian.

About 83,000 compounds went through this panel and 20% of them were active in at least one assay; those are over-represented in the sample as a whole.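 Step 1: grow cells in 96-well plates. Step 2: add test compound at a single concentration. Step 3: incubate 48 h. Step 4: record percent growth.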 Unmarked numbers belong to inactive results. Activity calls are given as the source filed them. The calls were made as follows: active = growth percent below 10; inactive = the rest.

`CN1C(=O)N2CN3CCCN(C3)CN3C(=S)NC1C23` (configuration not stated): the growth in test [1] is 97.4%; in [2], 93.6%; in [3], 101%; in test [4] it was 109%; in [5], 93.3%; in test [6], 104%. The growth was 107% in test [7]; 101% in test [8]; 109% in [9]; 105% in test [10]; 117% in test [11]; 106% in test [12]. Moreover, the growth was 101% in test [13]; 95.4% in test [14]; 106% in [15]; 103% in test [16]; 104% in test [17].

Turning to `Cc1ccc2c(c1)sc1nc(-c3c[nH]c4ccccc34)c(Nc3ccccc3)n12`, the growth in test [1] is 97.2%; in test [2], 102%; in [3], 104%; in test [4] it was 105%; in test [18] it was 95.8%; in test [6], 104%. For the same molecule, the growth in test [7] was 99.2%; in test [8] it was 98.7%; in test [9] it was 104%; in test [11], 98.5%; in test [12], 97%; in test [13], 94.7%. Moreover, the growth is 98.4% in test [14], 104% in test [15], 106% in test [16] and 105% in test [17].

Regarding `N#Cc1c(-c2ccc(Br)cc2)nc2c(N=Nc3ccc(S(N)(=O)=O)cc3)c(N)nn2c1N`, the growth in test [1] is 41.2%; in [2], -13.6% (active); in [3], 46.6%; in test [4], 72.3%; in test [5], 82.8%; in [6], 40.9%. The growth in [7] was 55.3%; in [8] it was 45.1%; in [9], 97%; in test [10], 31.5%; in [11] it was 73.8%; in test [12], 56.2%. Moreover, the growth is 44.1% in test [13]; 31.6% in test [14]; 24.9% in [15]; 61.8% in [16]; 51.8% in test [17].

With `COc1ccc(C(=O)/C=C/c2ccccc2)cc1S(N)(=O)=O`, the growth in test [1] is 13.4%; in test [2], 64.9%; in test [3], 46.2%; in test [4] it was 101%; in test [18] it was 86.1%; in test [6] it was 54.3%. Also, the growth is 52.4% in test [7]; 74.4% in [8]; 79.3% in [9]; 77.6% in test [10]; 75.2% in test [11]; 96.5% in test [12]. In addition, the growth in test [13] is 25.8%; in test [14], 25%; in [15], 13.4%; in test [16], 95.2%; in test [17], 38%.

In the case of `Brc1ccc(Nc2nc(Nc3cnc4ccccc4c3)c3[nH]cnc3n2)cc1`, the growth in test [1] is 63.9%; in [2], 64.2%; in test [3] it was 83.9%; in test [4], 101%; in test [18], 73.7%; in [6] it was 74.7%. The growth was 60.2% in test [7]; 60.9% in [8]; 92.4% in [9]; 52.8% in [10]; 48.6% in test [11]; 96.3% in test [12]. Besides, the growth in test [13] was 91.9%; in [14], 58%; in test [15], 55%; in test [16] it was 103%; in test [17] it was 88.8%.

As to `CC1(C)N=C(N)N=C(N)N1c1ccc(S(=O)(=O)Nc2nccs2)cc1`, the growth in test [1] is 104%; in [2] it was 108%; in [3], 104%; in test [4] it was 91.9%; in test [5], 102%; in test [6], 100%. Further, the growth is 107% in test [7]; 103% in test [8]; 106% in [9]; 95.6% in test [10]; 94.1% in test [11]; 102% in test [12]. Further, the growth in [13] is 98.2%; in test [14], 103%; in [15] it was 100%; in test [16] it was 113%; in test [17], 101%.

For the molecule `Cc1c2ncccc2nc2[nH]c3ccc(OCCN(C)C)cc3c12`, the growth in [1] was 12.8%; in [2] it was -31.6% (active); in [3], 11.5%; in test [4], 47.5%; in test [5], 38.1%; in test [6], 9.29% (active). The growth in test [7] is 51.4%; in test [8] it was 47.9%; in test [9] it was 24.8%; in test [10] it was 32.3%; in test [11], 63.2%; in test [12], 36.8%. Also, the growth in test [13] was 17.3%; in test [14], 3.49% (active); in test [15], 12.6%; in test [16], 53.3%; in [17], 20.9%.

Regarding `C#Cc1cccc(NC(=O)C2CCCCN2C(=O)CCl)c1` (configuration not stated), the growth in [1] is 2.64% [8.25 µM] (active); in test [2], -38.4% [8.25 µM] (active); in test [3], 2.11% [8.25 µM] (active); in [4], -95% [8.25 µM] (active); in test [5], 33.1% [8.25 µM]; in [6] it was -69.9% [8.25 µM] (active). The growth in test [7] was -66.3% [8.25 µM] (active); in test [8], -22.1% [8.25 µM] (active); in test [9], -5.37% [8.25 µM] (active); in test [10], -4.16% [8.25 µM] (active); in test [11], -55.9% [8.25 µM] (active); in test [12], -57.3% [8.25 µM] (active). In addition, the growth is -59.9% [8.25 µM] (active) in test [13]; -7.64% [8.25 µM] (active) in [14]; -30.7% [8.25 µM] (active) in [15]; -18.7% [8.25 µM] (active) in test [16]; -34.2% [8.25 µM] (active) in test [17].

On to `CCOC(=O)/C(=C(/C)NCC(C)C)c1cc(O)c(O)c2c(C)cc(=O)[nH]c12`, for which the growth was 18.4% in [1]; 19.2% in [2]; 23.8% in test [3]; 86.6% in test [4]; 25.8% in test [18]; 61% in [6]. The growth is 6.74% (active) in test [7]; 79.5% in test [8]; 17.2% in test [9]; 34.7% in [10]; 63% in test [11]; 60.9% in test [12]. The growth in test [13] was 31.8%; in test [14], 29.4%; in test [15] it was 10.1%; in [16] it was 61.9%; in test [17] it was 61.5%.
